Source: PubChem BioAssay AID1851 (National Center for Advancing Translational Sciences (NCATS), 2009)
About 5,800 (36%) of roughly 16,000 compounds were called active. About 23% were inconclusive and are not listed. Calls follow the shape of the dose curve; as a rule, active = well fitted curve in the direction sought with a large enough effect; inconclusive = small, poorly fitted or top-dose-only effect, or effect the other way; inactive = no such curve, though single readings can be large or run the other way. This is one part of the list.

These molecules were tested against Cytochrome P450 2C19 (Homo sapiens) (UniProt P33261) (assay: Cytochrome panel assay with activity outcomes). Conditions: recombinant CYP, pro-luciferin dealkylation, luminescence, p450-cyp2c19; series mostly up to 57.1 µM.
Cytochrome P450 2C19 (Homo sapiens), sequence (P33261 whole entry, looked up): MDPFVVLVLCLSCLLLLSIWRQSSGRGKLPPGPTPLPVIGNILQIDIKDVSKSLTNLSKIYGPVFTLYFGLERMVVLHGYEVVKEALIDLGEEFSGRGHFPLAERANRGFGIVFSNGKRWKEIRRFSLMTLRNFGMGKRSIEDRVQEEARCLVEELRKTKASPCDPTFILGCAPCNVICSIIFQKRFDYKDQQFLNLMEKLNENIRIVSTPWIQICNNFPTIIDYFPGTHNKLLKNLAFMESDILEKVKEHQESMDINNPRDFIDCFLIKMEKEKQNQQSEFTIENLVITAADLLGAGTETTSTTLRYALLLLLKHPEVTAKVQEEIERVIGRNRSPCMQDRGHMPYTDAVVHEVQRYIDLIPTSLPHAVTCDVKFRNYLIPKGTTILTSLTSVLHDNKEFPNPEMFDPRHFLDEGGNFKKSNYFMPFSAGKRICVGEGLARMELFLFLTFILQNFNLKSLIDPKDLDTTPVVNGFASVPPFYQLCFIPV
% is scaled to controls: 0 for no effect and ±100 for the full control effect.

| Compound | AC50 | activity, negative = inhibition |
| --- | --- | --- |
| Cc1ccccc1-c1nc(-n2ccnc2)c2ccccc2n1 | 5010 nM (active) |  |
| CN1CCN(c2ncc3nc(-c4cccs4)c(=O)n(CCc4ccccc4)c3n2)CC1 | inactive |  |
| c1cncc(-c2nccc(NCc3cccs3)n2)c1 | 7940 nM (active) |  |
| COc1ccc(CNc2ncncc2-c2ccccc2OC)c(OC)c1 | 2000 nM (active) |  |
| CNc1ccnc(-c2ccccc2OC)n1 | inactive |  |
| CCc1nc(SCC(=O)NNC(=O)C2CCCCC2)c2ccccc2n1 | inactive |  |
| Cc1cc([N+](=O)[O-])ccc1-c1ccc(C2Nc3ccccc3C(=O)N2O)o1 (stereo unspecified) | 4470 nM (active) |  |
| CS(=O)(=O)N1CCC2(CC1)CN(C(c1ccccc1)c1ccccc1)C2 | inactive |  |
| O=C(NNC(=S)NCc1ccco1)c1ccc(Cl)s1 | 7940 nM (active) |  |
| Cc1ccc(/C=N/NC(=O)CSc2nc3nc(C)cc(C)n3n2)cc1 | inactive |  |
| CN1CCN(c2ncc3nc(-c4cc(F)cc(F)c4)c(=O)n(C4CC4)c3n2)CC1 | inactive |  |
| NC(N)=NC[C@@H]1COC2(CCCCC2)O1 | inactive |  |
| Cc1ccc(Oc2ccccc2/C=C2\SC(=O)N(C)C2=O)cc1 | 6310 nM (active) |  |
| Oc1[nH]c2ccccc2c1/C=N/c1nccs1 | 14100 nM (active) |  |
| Cc1c(Nc2ncccc2C(=O)O)cccc1C(F)(F)F | inactive |  |
| CN(C)CC(O)COc1cccc(OCC(O)CN(C)C)c1 (stereo unspecified) | inactive |  |

| Compound | AC50 | activity, negative = inhibition |
| --- | --- | --- |
| CCOC(=O)C1=C(CN2c3ccccc3CC2C)NC(=O)NC1c1ccccc1 (stereo unspecified) | 7080 nM (active) |  |
| COc1cccc(-c2cc(C(F)(F)F)nc(N3CCOCC3)n2)c1 | 25100 nM (active) |  |
| COc1ccc2cc3cc(C(=O)NCCCN4CCOCC4)oc3nc2c1 | inactive |  |
| N[C@@H](Cc1cnc[nH]1)C(=O)O | inactive |  |
| CCN1CCN(Cc2ccc(NC(=O)Nc3cccs3)cc2)CC1 | inactive |  |
| Cc1ccc(C(=O)CN(C(=O)c2ccc(Cl)cc2)N2C(=O)c3ccccc3C2=O)cc1 | 15800 nM (active) |  |
| COc1cc(-c2ccc(=O)[nH]n2)ccc1OC(F)F |  | -35% [at 25.6 µM] (inactive) |
| CC(C)Cn1cnc2c(Sc3c([N+](=O)[O-])ncn3C)nc(N)nc21 |  | 17.8% [at 11.4 µM] (inactive) |
| Cc1cc(C)n(-c2ccc(F)cc2)c(=O)c1C(=O)O | inactive |  |
| CN(C)c1ccc(-c2cncnc2Nc2ccccc2)cc1 | 316 nM (active) |  |
| O=C(NCCCn1ccnc1)Nc1ccc(Cl)cc1 | 56.2 nM (active) |  |
| CCCCc1cc2ccccc2c(OCCN(C)C)n1 |  | -31.4% [at 25.6 µM] (inactive) |
| NS(=O)(=O)c1cc2c(cc1Cl)NC(CSCc1ccccc1)=NS2(=O)=O | inactive |  |
| Cc1ccc(C)c(NC(=O)Cn2nnc(C(=O)NCc3cccs3)c2N)c1 | inactive |  |
| Cc1nc(NC(=O)c2ccccc2)sc1-c1csc(Nc2ccc(Cl)cc2Cl)n1 | 355 nM (active) |  |
